Assay outcomes as filed in PubChem BioAssay.
HSP90 refold inh: HSP90 refolding inhibition in rabbit reticulocyte lysate | luciferase refolding luminescence, 3 h | actives 0.91% (n = 290,000) | AID 1789 | inhibition, % at 5.6 µM;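 active = inhibition above the screen-wide mean plus 3 SD, computed separately per campaign, cut at about 16% in these data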;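 note: inhibitors lower the luminescence because luciferase stays unfolded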
HSF1 inhib: HSF1 inhibition | NIH3T3-HGL HSE-luciferase, MG132-induced, luminescence 8 h; hits give low values | activity change, negative = inhibition, % at 7.5 µM (by protocol) | actives 0.77% (n = 300,000) | AID 2098;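 active = more than half of replicate wells show activity change below -50%, luminescence cut by over half; inconclusive = some wells, but at most half, below -50%; inactive = no replicate well below -50%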;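 note: luciferase reports HSF-1 transcriptional activity via heat shock element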
HSF-1 act: increases HSF-1 driven luciferase reporter signal; NIH3T3-HGL HSF-1 luciferase reporter, MG132, 8 h; 100% = twice DMSO control signal; activation, % at 9 µM; actives 1.7% (n = 300,000);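 active = mean replicate activation of at least 50% with a set share of replicates each reaching 50%; inconclusive = only one of those two conditions met; inactive = mean below 50% and too few replicates reaching it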
ARNT TACC3 PPI: disruptors of human ARNT/TACC3 interaction | Q9Y6A5 | AlphaScreen His-ARNT PAS-B/GST-TACC3 binding, luminescence; TACC3 fragment carries E629A point mutation | inhibition, % at 9.99 µM | actives 0.66% (n = 390,000) | AID 623870;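 active = mean inhibition of replicates at least 50% and at least half of replicates each reaching 50%; inconclusive = half or more replicates reach 50% but mean below 50%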
HIF act: HIF pathway transcriptional activation | U2OS HRE-luciferase reporter, luminescence; normalized: DMSO 0%, desferrioxamine 100% | actives 0.32% (n = 300,000) | AID 1910 | activation, % at 7.5 µM (by protocol);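 active = mean activation of at least 10% of the iron chelator positive control signal, with at least half of replicates also reaching 10%; inconclusive = mean and replicate majority disagree about reaching 10%; inactive = mean and most replicates under 10%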
HSP90 confirm: confirmation of HSP90 inhibitors; shares compounds with HSP90 refold inh; rabbit reticulocyte lysate, luciferase refolding luminescence, 3 h; inhibition, % at 5.9 µM; actives 64% (n = 2,300); in the data active = inhibition above about 18%
FLuc counter: counter-screen for HSP90 inhibitors: inhibitors of firefly luciferase; shares compounds with HSP90 refold inh; purified native firefly luciferase, luminescence; inhibition, % at 5.9 µM; actives 48% (n = 2,300); AID 1847;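 active = inhibition above the mean inhibition of all tested sample wells plus 3 SD, cut at about 10% in these data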
Target sequence (P08659 whole entry, looked up): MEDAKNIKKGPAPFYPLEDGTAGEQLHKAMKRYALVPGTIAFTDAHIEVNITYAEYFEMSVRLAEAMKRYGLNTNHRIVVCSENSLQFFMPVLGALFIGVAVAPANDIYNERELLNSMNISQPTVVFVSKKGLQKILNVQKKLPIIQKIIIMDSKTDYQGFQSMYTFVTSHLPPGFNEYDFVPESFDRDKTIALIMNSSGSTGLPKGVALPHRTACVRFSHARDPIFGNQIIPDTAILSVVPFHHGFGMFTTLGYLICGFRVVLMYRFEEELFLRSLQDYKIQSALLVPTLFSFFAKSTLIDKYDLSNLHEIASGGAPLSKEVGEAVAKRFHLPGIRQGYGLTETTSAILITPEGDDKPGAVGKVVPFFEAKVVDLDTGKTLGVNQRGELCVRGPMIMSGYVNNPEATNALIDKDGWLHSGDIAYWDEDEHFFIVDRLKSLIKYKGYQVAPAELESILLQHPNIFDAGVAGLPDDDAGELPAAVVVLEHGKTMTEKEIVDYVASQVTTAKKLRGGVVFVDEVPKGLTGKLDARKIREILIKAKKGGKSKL
Numbers stand for hits; . = inactive; ? = inconclusive; / = no result shown. Compounds with a hit are over-represented: about 3.1% of the library has one in this group of screens.

SMILES	HSP90 refold inh	HSF1 inhib	HSF-1 act	ARNT TACC3 PPI	HIF act	HSP90 confirm	FLuc counter
COc1ccc(Nc2nc3ccccc3n3cnnc23)cc1	.	.	.	.	.	/	/
NC(=O)c1ccc(/C=N/O)[n+](Cc2ccccc2)c1	.	.	.	.	.	/	/
O=C(Nc1cccc(Cl)c1)N[C@H]1CC[C@@H](CCNC(=O)C2CCOCC2)O[C@H]1CO	/	/	/	.	/	/	/
COC(=O)c1[nH]c2ccccc2c1NC(=O)Oc1ccccc1	.	.	.	.	.	/	/
COc1ccc(OC)c(N(CC(=O)N2CCN(Cc3ccccc3)CC2)S(C)(=O)=O)c1	19.8	.	.	.	.	.	.
COC(=O)C[C@@H]1CC[C@@H]2[C@H](COc3ccc(NC(=O)Nc4ccc(C)cc4)cc3C(=O)N2C)O1	/	/	/	.	/	/	/
O=C(Nc1ccc2c(c1)OCCO2)c1ccccc1	24.4	.	.	.	.	27.0	17.1
CO[C@H]1CN(C)C(=O)c2cc(NC(C)=O)ccc2OC[C@@H](C)N(Cc2cccnc2)C[C@@H]1C	/	/	/	.	/	/	/
CCn1ccc(C(=O)Nc2ccc3c(c2)CCC3)n1	19.2	.	.	.	.	30.1	15.0
C[C@@H]1CCCCO[C@@H](CN(C)Cc2ccc3c(c2)OCO3)[C@@H](C)CN([C@@H](C)CO)C(=O)c2cc(NS(=O)(=O)c3ccc(F)cc3)ccc2O1	/	/	/	.	/	/	/
O=c1cc(-c2ccccc2)[nH][nH]1	40	.	.	.	.	.	.
CCC(=O)Nc1ccc2nc(C3CC3)n(Cc3ccc(C(C)(C)C)cc3)c(=O)c2c1	21.5	-59.0	.	.	.	20.8	17.0
Cc1ccc(C(=O)NCC(=O)OC(C)C(=O)Nc2ccc(N3CCOCC3)cc2)s1 (stereo not drawn)	20	.	.	.	.	.	.
COC(=O)C[C@@H]1C[C@@H]2c3cc(NS(=O)(=O)c4ccc(OC)cc4)ccc3O[C@@H]2[C@@H](CO)O1	/	/	/	.	/	/	/
CC1CCN(C(=O)c2cc3c(ccc4ccccc43)o2)CC1	25	.	.	.	.	49	34
Cc1cc(=O)[nH]c(N/N=C/c2cccs2)n1	.	.	.	.	.	/	/
COc1ccc(C(=O)NNC(=O)C(=O)NC2CCCCC2)cc1	19	.	.	.	.	.	.
O=C(O)C[C@H]1C=C[C@@H](NC(=O)c2ccccc2F)[C@H](CO)O1	/	/	/	.	/	/	/
O=C(C[C@H]1CC[C@H]2[C@@H](COC[C@@H](O)CN2C(=O)c2ccccc2F)O1)NCc1ccccc1	/	/	/	.	/	/	/
Cc1cc(NC(=O)CSc2nc(C(C)(C)C)nc3ccccc23)no1	.	/	/	/	.	/	/
COCC(=O)Nc1cc(C(=O)NCCc2ccccc2)ccc1Cl	.	.	.	.	.	/	/
O=C(NC1Cc2ccccc2C1)[C@H]1[C@H](CO)[C@H]2Cn3c(ccc(-c4ccccc4F)c3=O)[C@@H]1N2	/	/	/	.	/	/	/
O=C(c1ccc([N+](=O)[O-])cc1)N1CCc2ccccc21	/	.	.	.	.	/	/
C[C@@H]1CN([C@@H](C)CO)C(=O)c2cc(NC(=O)C3CCCCC3)ccc2O[C@@H](C)CCCCO[C@@H]1CN(C)C(=O)Cc1ccccc1	/	/	/	.	/	/	/
CCOc1ccc(N(CC(=O)N2CCCCCC2)S(=O)(=O)c2ccc(F)cc2)cc1	35	.	.	.	.	.	.
SMILES	HSP90 refold inh	HSF1 inhib	HSF-1 act	ARNT TACC3 PPI	HIF act	HSP90 confirm	FLuc counter
O=C(O)c1ccc(N=NN2CCCCCC2)cc1	20.9	.	.	.	.	42.4	11.7
NNC(=O)c1cccc(COc2ccccc2Br)c1	38.6	.	.	.	.	36.3	9.8
CC1=C(C(=O)OCC(C)C)C(c2ccsc2)NC(=O)N1 (stereo not drawn)	24	.	.	.	.	.	.
COc1ccc2c(c1)c(/C=N/Nc1ccc(C(=O)O)cc1)c(C)n2C	30.4	.	.	.	.	41.1	34.6
O=C(Nc1ccc2c(c1)[C@@H]1C[C@H](CC(=O)N3CCCCC3)O[C@@H](CO)[C@@H]1O2)C1CCC1	/	/	/	.	/	/	/
C/C(=N\NC(=O)c1ccco1)c1ccc(-c2ccccc2)cc1	.	.	.	.	.	/	/
O=C(Cc1ccc(Cl)cc1)Nc1ncc([N+](=O)[O-])s1	.	.	.	.	.	/	/
CCOC(=O)c1cc2c(c(-c3cccc(-c4cccc(OC)c4)c3)n1)[C@H](CCO)N(S(=O)C(C)(C)C)C2 (stereo partly drawn)	/	/	/	.	/	/	/
COc1ccc(CN(C)C[C@@H]2Oc3ccc(NC(=O)Nc4c(C)noc4C)cc3C(=O)N([C@@H](C)CO)C[C@H]2C)cc1	/	/	/	.	/	/	/
CCOC(=O)c1cnc(Cc2ccccc2)[nH]c1=O	.	.	.	.	.	/	/
Cc1ccc(N2CC(O)=C(c3nc4ccccc4c(=O)[nH]3)C2=N)cc1C	25.0	.	.	.	.	.	.
NNC(=O)c1cccc(COc2ccc3c(c2)CCC3)c1	35.7	?	.	.	.	65.9	56.3
CC(C)(C)c1ccc(C(=O)NCCOc2ccccc2F)cc1	62.9	-70.8	.	.	.	80.0	78.2
Cc1ccc(-c2cnc3c(c2)C(=O)N([C@H](C)CO)C[C@@H](C)[C@@H](CN(C)CC2CCOCC2)O3)cc1	/	/	/	.	/	/	/
O=C(CSC1CS(=O)(=O)c2cc([N+](=O)[O-])ccc21)NNC(=O)c1ccccc1 (stereo not drawn)	.	.	.	.	.	/	/
O=C(/C=C/Nc1ccc(F)cc1Br)c1ccccc1	18.8	-66.1	.	.	.	89.0	82.5
COc1ccc(C(=O)Nc2ccc3c(c2)OCCO3)cc1	27.8	/	/	.	/	46.0	27.4
Cn1c(=N)n(CC(=O)c2ccccc2)c2ccccc21	28.7	.	.	/	.	.	.
C=CCOc1c(Br)cc(/C=N/Nc2ccc(C(=O)O)cc2)cc1OCC	20.2	-52.6	.	.	.	23.8	10.3
O=C(O)c1ccc(N/N=C/c2ccc(-c3ccccc3Cl)o2)cc1	52.8	?	.	.	.	60.0	45.7
CSc1ccccc1NC(=O)c1ccc(N2CC3CC(C2)c2cccc(=O)n2C3)c(NC(=O)c2cccnc2)c1 (stereo not drawn)	.	.	.	.	.	/	/
CC(C)(C)c1ccc(C(=O)NCCOc2ccccc2)cc1	48.5	-67.9	.	.	.	69.7	65.5
C#CCOCCOCCOCCNc1nc(N2CCN(C(=O)[C@H]([C@@H](C)CC)n3cc([C@@H](N)Cc4ccc(O)cc4)nn3)CC2)nc(N2CCN(C(=O)[C@H](Cc3cc4ccccc4[nH]3)n3cc([C@@H](N)C(C)CC)nn3)CC2)n1 (stereo partly drawn)	19	.	.	/	.	.	.
CSc1ncc(Cl)c(C(=O)Nc2cccc(C)c2)n1	.	/	/	.	/	/	/
O=C(NCCc1ccccc1F)c1ccc2c(c1)OCCO2	95.2	-75.3	.	/	.	98.4	91.8
COc1cc(SC)ccc1C(=O)Nc1ccc(Br)cn1	33	.	.	.	.	87	83
